{"source": "PubChem BioAssay AID1671192", "about": "(National Center for Advancing Translational Sciences (NCATS), 2021)", "note": "Results filed as inconclusive are left out. Calls of active or inactive are those of the source. Calls come from the whole dose curve; as a rule, active = well fitted curve in the direction sought with a large enough effect; inconclusive = small, poorly fitted or top-dose-only effect, or another doubt; inactive = no such curve, though single readings can be large or run the other way."}
{"target": "Polyunsaturated fatty acid lipoxygenase ALOX15 (Homo sapiens) (UniProt P16050)", "sequence (P16050 whole entry, looked up)": "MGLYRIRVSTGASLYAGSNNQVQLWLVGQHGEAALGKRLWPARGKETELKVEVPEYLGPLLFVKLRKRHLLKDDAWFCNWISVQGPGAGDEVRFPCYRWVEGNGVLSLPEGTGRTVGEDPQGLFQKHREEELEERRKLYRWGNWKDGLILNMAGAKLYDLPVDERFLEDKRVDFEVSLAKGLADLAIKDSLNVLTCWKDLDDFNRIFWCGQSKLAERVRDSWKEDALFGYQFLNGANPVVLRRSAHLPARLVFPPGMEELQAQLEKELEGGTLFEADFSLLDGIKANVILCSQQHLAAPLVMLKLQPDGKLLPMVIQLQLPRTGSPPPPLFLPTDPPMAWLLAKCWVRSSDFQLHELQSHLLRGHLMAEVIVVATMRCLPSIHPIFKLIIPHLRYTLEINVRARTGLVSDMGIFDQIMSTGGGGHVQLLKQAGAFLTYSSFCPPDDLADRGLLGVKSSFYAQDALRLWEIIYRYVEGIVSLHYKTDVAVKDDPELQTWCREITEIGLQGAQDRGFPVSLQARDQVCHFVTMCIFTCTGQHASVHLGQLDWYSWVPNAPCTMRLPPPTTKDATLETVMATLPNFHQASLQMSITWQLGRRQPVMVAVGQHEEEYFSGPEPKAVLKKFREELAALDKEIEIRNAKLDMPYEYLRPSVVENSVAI", "test": "Counterscreen qHTS for inhibitors of human arachidonate 12S-lipoxygenase (ALOX12): ALOX15 Assay", "conditions": "purified ALOX15 enzyme activity; series mostly up to 110 µM", "outline": "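Xylenol orange–ferric complex formation, read as the 573 nm to 405 nm absorbance ratio, tracks product from 50 uM arachidonic acid turned over for 30 min at RT. Enzyme is 40 nM ALOX15, pH 7.5 HEPES buffer, compound-preincubated 15 min.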"}
{"smiles": "O=Cc1ccc(-c2cccc(O)c2)cc1", "outcome": "inactive"}
{"smiles": "COc1ccccc1NC1CN(C(=O)OC(C)(C)C)C1", "outcome": "inactive"}
{"smiles": "CC[C@@H](Nc1ncnc2c1CN(C1CCNCC1)C(=O)CN2C)c1ccccc1", "outcome": "inactive"}
{"smiles": "COc1ccc(-c2nc(C3CC3)nc3c2CCN(Cc2ccc(C#N)cc2)CC3)cc1", "outcome": "inactive"}
{"smiles": "CN1CC(=O)N(C2CCNCC2)Cc2c(NCCN3CCOCC3)ncnc21", "outcome": "inactive"}
{"smiles": "CN1CCC(C(=O)N2Cc3ccccc3CC3(CCCN(CC4CCNCC4)C3)C2)CC1", "note": "(stereo not given)", "outcome": "inactive"}
{"smiles": "O=C(N1CCOCC1)N1CCn2c(nnc2-c2cncc(Br)c2)C1", "outcome": "inactive"}
{"smiles": "COc1ccc2c(c1)CCCN2C1CNC1", "outcome": "inactive"}
{"smiles": "NCc1ccc(-c2cccc(O)c2)cc1", "outcome": "inactive"}
{"smiles": "O=C1NCc2ccccc2CC12CCCN2Cc1ccsc1", "note": "(stereo not given)", "outcome": "inactive"}
{"smiles": "CN1CC(=O)N(C2CNC2)Cc2c(NC3CC3)ncnc21", "outcome": "inactive"}
{"smiles": "CN(C)c1ccc(CN2CCn3c(nnc3C3CCNCC3)C2)cc1", "outcome": "inactive"}
{"smiles": "CN1CC(=O)N(C2CCNCC2)Cc2c(NC3CCCCC3)ncnc21", "outcome": "inactive"}
{"smiles": "O=C1NCc2ccccc2CC12CCCN(CCCc1ccccc1)C2", "note": "(stereo not given)", "outcome": "inactive"}
{"smiles": "CCOC(=O)N1CCC(NC)CC1", "outcome": "inactive"}
{"smiles": "CC(C)c1nc2c(c(-c3ccc(Cl)cc3)n1)CCN(Cc1cccc3ccccc13)CC2", "outcome": "inactive"}
{"smiles": "CN1CC(=O)N(C2CCCNCC2)Cc2c1ncnc2N1CCC(N2CCCC2)CC1", "note": "(stereo not given)", "outcome": "inactive"}
{"smiles": "CCOCCNc1ncnc2c1CN(C1CCCNC1)C(=O)CN2C", "note": "(stereo not given)", "outcome": "inactive"}
{"smiles": "O=C(c1ccncc1)N1CCN(c2ccc(Cl)nn2)C(=O)C1", "outcome": "inactive"}
{"smiles": "N#Cc1ccc(CN2CCC3(CC(c4cccc(C(F)(F)F)c4)=NO3)C2)cc1", "note": "(stereo not given)", "outcome": "inactive"}
